# An excerpt weighted towards active compounds, which were near 7.5% of everything screened.
# ELG1 genotoxic: qHTS screen for small molecules that induce genotoxicity in human embryonic kidney (HEK293T) cells expressing luciferase-tagged ELG1; Potency, µM (top dose mostly 46 µM), inactives show top-dose activity change, positive = activation, usual class: activators; 330,000 tested, 1.3% active; HEK293T ELG1-luciferase reporter, luminescence, 16 h; note: % of control where 0% means no effect; nearly all actives have a fitted effect of over 60% in size
#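 Luminescence read-out: rising ELG1-luciferase signal, reflecting elevated ELG1 protein under genetic stress, flags genotoxic compounds. Cells were treated for 16 hr at 37 °C before ONE-Glo detection.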
# NPC1 promoter act: qHTS Assay for NPC1 Promoter Activators. Huh7 NPC1 promoter luciferase reporter, 24 h. Potency, µM (doses to about 9.22 µM), for inactives: top-dose activation, usual class: activators. 320,000 tested, 2.4% active. AID 485313, 2010; note: % of control where 0% means no effect; nearly all actives have a fitted effect of over 60% in size
#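 Readout is luciferase luminescence, reflecting NPC1 promoter activation in stably transfected Huh7 cells after 24 h compound exposure at 37 °C in reduced-serum medium with 10% FBS.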
# KinaseGlo FLuc: Counterscreen for Luciferase (Kinase-Glo TM) Inhibition; Kinase-Glo luciferase, ATP luminescence, 8 min; Potency, µM (doses to about 38.3 µM), without a hit: at the highest dose activity change, negative = inhibition, most hits filed as inhibitors; 200,000 tested, 0.28% active; AID 1379, 2008; note: % is set by controls: 0 for no effect and ±100 for the full control effect; nearly all actives have a fitted effect of over 60% in size
#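 Substrate mix (final 50 mM imidazole pH 7.2, 50 mM KCl, 7 mM MgCl2, 10 uM ATP, 0.01% Tween 20, 0.05% BSA) plus pin-tool compound, then Kinase-Glo detection mix; 8 min ambient, luminescence read.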
# SMN2 splice enh: qHTS Assay for Enhancers of SMN2 Splice Variant Expression | HEK293 SMN2-luciferase splicing reporter, luminescence, 30-36 h | AID 1458, 2008 | Potency, µM (series often up to 46.1 µM), without a hit: at the top dose activity change, positive = activation, usual class: activators | 210,000 tested, 2.8% active; note: % of control where 0% means no effect; nearly all actives have a fitted effect of over 55% in size
#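 HEK293 cells carry an SMN2 […]–luciferase reporter in which exon 7 inclusion puts luciferase in frame. Cells were plated 10-12 h before compound addition, then incubated 30-36 h at 37C. ONE-Glo luminescence was read; sodium butyrate at 4.5 mM final served as control.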
# FLuc counter: qHTS profiling assay for firefly luciferase inhibitor/activator using purifed enzyme and Km concentrations of substrates (counterscreen for miR-21 project). Potency, µM (series often up to 57.5 µM), without a hit: at the highest dose activity change, negative = inhibition, actives largely listed as inhibitors. AID 588342, 2011. 360,000 tested, 6.9% active. Luciferin 4-monooxygenase (Photinus pyralis), P08659. purified FLuc, Km substrates, luminescence inhibition;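 note: plate controls were vehicle for no effect and reference inhibitor for full effect; nearly all actives have a fitted effect of over 55% in size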
# Target sequence (P08659 whole entry, looked up): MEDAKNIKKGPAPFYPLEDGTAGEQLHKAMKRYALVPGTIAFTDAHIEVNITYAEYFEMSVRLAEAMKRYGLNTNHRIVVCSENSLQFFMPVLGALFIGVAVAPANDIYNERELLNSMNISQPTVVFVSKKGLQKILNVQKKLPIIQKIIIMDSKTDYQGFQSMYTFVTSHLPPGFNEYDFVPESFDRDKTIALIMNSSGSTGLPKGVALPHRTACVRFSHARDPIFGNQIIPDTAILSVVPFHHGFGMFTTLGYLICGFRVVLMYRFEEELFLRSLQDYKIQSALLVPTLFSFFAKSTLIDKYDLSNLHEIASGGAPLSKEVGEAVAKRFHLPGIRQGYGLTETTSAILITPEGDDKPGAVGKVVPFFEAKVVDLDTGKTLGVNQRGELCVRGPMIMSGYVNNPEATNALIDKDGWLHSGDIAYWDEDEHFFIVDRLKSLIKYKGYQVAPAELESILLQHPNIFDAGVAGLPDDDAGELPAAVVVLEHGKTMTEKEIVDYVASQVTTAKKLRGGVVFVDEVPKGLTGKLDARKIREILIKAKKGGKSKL
#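 Biochemical qHTS of compounds, final roughly 60 µM downward over six points, against 10 nM purified firefly luciferase using Km concentrations of substrates (10 uM D-luciferin, 10 uM ATP) in Tris acetate pH 7.5 buffer; luminescence output.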
# Rab9 prom act: qHTS Assay for Rab9 Promoter Activators; Huh7 Rab9 promoter-luciferase reporter, luminescence, 24 h; Potency, µM (doses to about 9.22 µM), for inactives: top-dose activation, negative = inhibition, usual class: activators; 320,000 tested, 2.8% active; AID 485297, 2010; note: % of control where 0% means no effect; nearly all actives have a fitted effect of over 60% in size
#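 Rab9 promoter-driven luciferase in stably transfected Huh7 cells; 1500 cells/well rested 2 h, exposed to compound in DMSO for 24 h at 37 °C, 5% CO2. Luminescence read 10 min after adding luciferase reagent at ambient temperature.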
# * hit, by the source's call; u = inconclusive; x = not tested or not shown. Calls come from the whole dose curve; as a rule, active = well fitted curve in the direction sought with a large enough effect; inconclusive = small, poorly fitted or top-dose-only effect, or another doubt; inactive = no such curve, though single readings can be large; an effect the other way counts as inactive or inconclusive. Potency is the fitted concentration of half-maximal effect.
SMILES,ELG1 genotoxic,NPC1 promoter act,KinaseGlo FLuc,SMN2 splice enh,FLuc counter,Rab9 prom act
CCc1ccc(NC(=O)CC2C(=O)OCCN2CC)cc1 (stereo not given),x,x,x,7%,-12%,x
O=C(Nc1cccc(O)c1)c1cc(-c2ccco2)on1,u,-2%,-5%,11%,0.95µM*,1%
CCCCc1ccc(NC2=NCC(=O)N2CCc2ccccc2)cc1,-4%,-3%,-3%,x,-1%,-11%
Cc1ccc(-c2nc3ccccc3n2C)o1,2.9µM*,1.6µM*,7.9µM*,11µM*,5.4µM*,1.1µM*
O=C(O)c1ccc(Cl)c(S(=O)(=O)Nc2ccccc2F)c1,x,x,1%,x,x,x
Cc1cccc(Nc2nnc(SCC(=O)NC3CCCc4ccccc43)s2)c1 (stereo not given),-8%,-6%,3%,-36%,6µM*,-2%
COc1cc(C(C)=O)ccc1OCC(=O)NCC(c1ccc(F)cc1)N1CCOCC1 (stereo not given),6%,x,x,x,x,x
Cc1cc(Cl)ccc1OCC(=O)Nc1cccc(S(=O)(=O)N2CCCC2)c1,-5%,-4%,x,x,9.5µM*,-3%
CCOc1cccc(C(=O)Nc2ccc3c(c2)OCCO3)c1,2.3µM*,u,x,x,1.5µM*,u
c1ccc(OCc2nnc(-c3ccccc3)o2)cc1,u,u,0%,13µM*,17µM*,4µM*
O=C(N=Nc1c(O)[nH]c2ccccc12)c1cccc(S(=O)(=O)Nc2ccccc2Cl)c1,-3%,1%,-4%,1%,21µM*,-2%
N/C(=N\OC(=O)c1ccc(Br)o1)c1ccccn1,u,0.56µM*,u,13µM*,2.7µM*,2.2µM*
Cc1ccc(NC(=O)c2ccc(F)cc2)cc1S(=O)(=O)N1CCCCCC1,-10%,3%,4%,-36%,u,-10%
COC(=O)c1ccc(-c2nc(O)c(C)s2)cc1,11%,-4%,-1%,3%,9.5µM*,0%
CC(=O)Nc1cccc(C)c1,0%,-1%,x,-4%,1%,0%
CCCS(=O)(=O)N1CCCC(C(=O)NCCOC)C1 (stereo not given),x,x,x,x,2%,x
O=C(NC1CCCC1)c1cc(-c2ccc(Cl)cc2)on1,4.6µM*,1.4µM*,x,x,2.7µM*,1.8µM*
O=C(NCCc1c[nH]c2ccccc12)c1cc(Cl)c2c(c1)OCO2,u,2.5µM*,x,x,24µM*,1.4µM*
CCN(c1ccccc1)S(=O)(=O)c1cc(-c2onc(C)c2C)ccc1OC,x,x,x,x,-2%,x
OCCOCCNc1ncnc2c1cnn2-c1ccc(Cl)cc1,0%,1.1µM*,-3%,-9%,9.5µM*,0.89µM*
Cc1cc(-c2nnc3n2N=C(c2ccc(-c4ccccc4)cc2)CS3)n[nH]1,0%,-1%,x,x,17µM*,-7%
Nc1nonc1-c1noc(COc2ccccc2Cl)n1,5.2µM*,1.4µM*,9%,11µM*,4.8µM*,1.1µM*
CCOc1ccc(C(=O)NCC(=O)OCC(=O)Nc2ccccc2OCC)cc1,1%,1%,0%,2%,24µM*,-3%
COc1cc(-c2cc(C(=O)N3CCCCCC3)c3ccccc3n2)cc(OC)c1OC,1%,-4%,x,x,-10%,-34%
Cc1cc(C)nc(NC(=O)c2ccc3c(c2)OCO3)c1,14%,18%,u,7%,17µM*,17%
SMILES,ELG1 genotoxic,NPC1 promoter act,KinaseGlo FLuc,SMN2 splice enh,FLuc counter,Rab9 prom act
O=C(Nc1cccnc1)Nc1ccc(Br)cc1Cl,3%,8%,-1%,-9%,-21%,4%
CCOC(=O)C1CCN(S(=O)(=O)c2cccc(-c3cn4cc(C)ccc4n3)c2)CC1,-7%,0%,1%,-48%,8.5µM*,-10%
Cc1csc(NC(=O)c2ccccc2C(=O)O)n1,-3%,-5%,-4%,-3%,0%,-4%
Cc1ccc(C(=O)Nc2ccc3nc(C)sc3c2)s1,u,2.2µM*,-5%,13µM*,6.7µM*,1.8µM*
O=C(/C=C/c1ccc(Cl)cc1Cl)OCC(=O)N1CCCC1,4%,-4%,x,x,15µM*,12%
CCNC(=S)N/N=C/c1ccccc1[N+](=O)[O-],0%,0%,3%,12%,3%,1%
O=C(/C=C/c1ccco1)Nc1ccc(Oc2ccc(Cl)cc2)cc1,-5%,-5%,-2%,-28%,-17%,1%
COc1ccc(C(=O)N/N=C(\C)CC(=O)Nc2ccc3ccccc3c2)c(OC)c1,-2%,6%,x,x,-12%,3%
COc1ccc(-c2oc3ccccc3c2C#Cc2cncn2C)cc1,1%,-3%,x,x,u,-7%
CCCN1CCN(CCCNC(=O)c2ccccc2NC(=O)C2=C(C)OCCS2)CC1,0%,5%,x,x,-2%,17%
Cc1nnsc1C(=O)NNC(=O)c1ccc(C(F)(F)F)cc1,5%,9%,x,x,17µM*,9%
CC(C)OC(=O)c1cccc(C(=O)Oc2ccc(Br)cc2)n1,0%,-4%,-5%,1%,9.5µM*,-5%
CCNC(=O)COc1ccc(Br)cc1Cl,u,26%,0%,10%,u,30%
Cc1cc(N)n2nc(-c3ccccc3)cc2n1,9.2µM*,u,13µM*,7.9µM*,1.1µM*,0.5µM*
c1ccc(CSc2ccc(-c3ccco3)nn2)cc1,8.2µM*,4µM*,-6%,13µM*,2.4µM*,1.8µM*
Cc1ccc(-c2nn[nH]n2)cc1Cl,2%,1%,x,x,17µM*,-5%
CCC(=O)C1CCCN(C(=O)CCc2nnc(-c3ccc(C(C)=O)s3)o2)C1 (stereo not given),u,u,x,x,11µM*,u
Cc1ccsc1/C=N/NC(=O)c1cccs1,u,u,x,x,11µM*,u
Cc1ccc(OCC(=O)Nc2cccc(-c3nnc(-c4ccccc4)o3)c2)cc1,2%,u,1%,25µM*,u,u
COc1ccc([N+](=O)[O-])cc1NS(=O)(=O)c1cccc(C(=O)OC2CCOC2=O)c1 (stereo not given),1%,x,x,x,x,x
CC1CCCCN1C(=O)C1CC(c2ccc(F)cc2)=NO1 (stereo not given),18%,u,x,x,21µM*,2µM*

# Assay outcomes as filed in PubChem BioAssay.
